The source made the active and inactive calls. Rule for the calls: active = hit-call score of the fitted dose curve at least 0.9, where 1 is the maximum; inactive = score below 0.9.

The nature of the assay: CCTE_Simmons_MITO_basal_resp_rate: CCTE's HepG2 Seahorse XF Respirometric Screening Assay at Basal Respiratory State, Simmons Lab (AID 2284001). The conditions noted are these: actives raise or lower the signal. As for the experimental part: CCTE_Simmons_MITO is cell-based, respirometric assay using HepG2 cells and a Seahorse XF Analyzer to measure oxygen consumption rates over four temporal phases spanning a total of 72 minutes: pre-injection (pre-treatment), basal (following test compound injection), maximal (following FCCP uncoupler injection), and inhibited (following rotenone/antimycin A injection)CCTE_Simmons_MITO_basal_resp_rate is one of 4 assay components calculated from the CCTE_Simmons_MITO assay. It is designed to make measurements of basal respiration using a form of respirometric reporter, as detected with […] signals by Seahorse XF96 technology. Data from the assay component CCTE_Simmons_MITO_basal_resp_rate was analyzed at the endpoint, CCTE_Simmons_MITO_basal_resp_rate_OCR, with bidirectional fitting relative to DMSO as the negative control and baseline of activity. Using a type of respirometric reporter, measures of basal respiration for gain or loss-of-signal activity can be used to understand cellular oxygen consumption as it relates to cellular respiration. To generalize the intended target to other relatable targets, this assay endpoint is annotated to the mitochondria intended target family, where the subfamily is respiration.
Test chemicals were administered as a titrated series of 7 concentrations from 125 nM up to 100 uM [final] prior to kinetic endpoint detection at 6 minute intervals [3 min mix followed by 3 minutes measure] for 72 minutes. Three biological replicates of technical singles were run for every chemical concentration tested. Dimethylsulfoxide [DMSO] was used as the vehicle control. The electron transport chain inhibitor fenpyroximate was used as the positive control for decreased basal respiration and was administered as a titrated series of 6 concentrations from 250 nM up to 2.75 uM [final] with technical triplicates for the top concentration only. The uncoupler 2,4-dintirophenol was used as the positive control for increased basal respiration and was administered as a titrated series of 6 concentrations from 938 nM up to 40 uM [final] with technical triplicates for the top concentration only. A Seahorse XF Analzyer is required to measure the response.
On to `CCOc1cccc(-n2cc(C(=O)N3CCN(c4cc(C(=O)O)c5ccccc5c4)CC3)nc2-c2ccc(C)cc2)c1`, for which the compound was classed as inactive.

Consider `Cn1c(=O)cc(Oc2ccc(F)cc2F)c2cnc(NCC(C)(C)O)nc21`, for which the result was inactive.

Take `Cc1c(-c2cccnc2)c2ccccc2n1CCCCC(=O)O`: the concentration at half-maximal activity (AC50) was 26.7 µM (active).

Take `Nc1cccc(N)c1`: the outcome was inactive.

Turning to `COc1cccc(-c2ccc(/C=C\CN3CCCCCC3)cc2Cl)c1`, the call was inactive.

In the case of `COc1ccc(/C=C/S(=O)(=O)NC(=O)c2ccc(C)cc2Cl)cc1`, the half-maximal activity concentration (AC50) was 24.6 µM (active).

With `CCOC(=O)COc1ccc2c(c1)CC(NCC(O)c1cccc(Cl)c1)CC2` (configuration not stated), the half-maximal activity concentration (AC50) was 32.9 µM (active).

As to `Cc1[nH]cnc1C[C@H]1CCc2c(C)c3ccccc3n2C1=O`, the AC50 was 30.5 µM (active).

Consider `CC(C)=CCCC(C)=CC=O`, for which the call was inactive.

As for `CC(C)CC(C)(O)C#CC(C)(O)CC(C)C` (configuration not stated), the AC50 was 50 µM (active).

For the compound `O=C(CCCCCCCCc1cccnc1)N1CCC(C=C(c2ccccc2)c2ccccc2)CC1`, the outcome was inactive.

On to `CCOC(=O)c1ccc(C2CCC(NC[C@H](O)COc3ccc(O)c(NS(C)(=O)=O)c3)CC2)cc1` (some centres not stated), for which the result was inactive.

`O=C(O)c1cccc(N(Cc2cccnc2)c2ccc(OC(F)F)c(OC(F)F)c2)c1`: the AC50 is 1.03 µM (active).

For the compound `CCCCCCc1ccc(O)cc1O`, the AC50 was 20.4 µM (active).

With `Fc1ccccc1[C@@H](F)COC1CCC(Nc2ncnc3[nH]ncc23)CC1` (some centres not stated), the AC50 was 14.1 µM (active).

For `COc1ccc2sc(C(=O)Nc3nnn[nH]3)c(OC(C)C)c2c1`, the outcome was inactive.

`Cc1ccc(N)cc1O`: the concentration at half-maximal activity (AC50) was 50 µM (active).

With `CC(C)=CCC/C(C)=C/CO`, the AC50 is 45.7 µM (active).

For the compound `CCn1nc(Cc2ccccc2)cc1C1CCN(C[C@H]2C[C@H](N(C)[C@@H](C(=O)O)C(C)C)C[C@@H]2c2cccc(F)c2)CC1`, the half-maximal activity concentration (AC50) is 27.8 µM (active).

As for `O=c1[nH]c2ccc(S(=O)CCN3CCC(Cc4ccc(F)cc4)CC3)cc2o1` (configuration not stated), the AC50 is 49.7 µM (active).

On to `C=CCCCCCCCCC(=O)O`, for which the AC50 was 35.1 µM (active).

Take `CC(C)c1cccc(C(C)C)c1N1C(=O)c2ccc(O)cc2C1=O`: the AC50 was 20 µM (active).

One may read the AC50 as the midpoint of the concentration-response curve, whichever way the signal moves.

The record behind these values is PubChem BioAssay (EPA / NIEHS).
